Screening data (PubChem BioAssay)
Anthrax LF prot: blocks Bacillus anthracis lethal factor protease | multiplex microsphere protease cleavage assay, LF | inhibition, % at 10 µM | actives 0.12% (n = 360,000) | AID 588501; further: plate controls were buffer without enzyme for full effect and enzyme alone for no effect
BoNT-A LC inh2: inhibitors of Botulinum neurotoxin A light chain protease. inhibition, % at 10 µM. AID 588499. actives 0.17% (n = 360,000). multiplex microsphere protease substrate cleavage, flow cytometry; further: plate controls were buffer without enzyme for full effect and enzyme alone for no effect
CCHFV vOTU inh: CCHFV vOTU protease inhibition. AID 651958. inhibition, % at 11.5 µM. Pep-AMC fluorescence. actives 0.55% (n = 370,000); in the data active means inhibition above about 30%; further: 0% = vehicle wells with enzyme and 100% = no enzyme wells
3CLpro inhibitor: SARS-CoV 3CLpro protease inhibition; P0C6X7; recombinant SARS-CoV 3CLpro, quenched FRET peptide cleavage; inhibition, % at 6 µM; actives 0.14% (n = 290,000); in the data active means inhibition above about 12%
BoNT-F LC inh: blocks Botulinum neurotoxin F light chain protease; Multiplex microsphere protease cleavage assay, flow cytometry; inhibition, % at 10 µM; actives 0.22% (n = 360,000); AID 588497; in the data active means inhibition above about 35%, passing the limit was not always enough; inconclusive means no clear call, values can overlap the other calls; further: plate controls were buffer without enzyme for full effect and enzyme alone for no effect
Autofluor counter: compound fluorescence in toxin protease inhibitor counterscreen. compound autofluorescence counterscreen, microsphere flow cytometry; active compounds read high. actives 3.1% (n = 360,000). fluorescence intensity (concentration not given with the values). AID 624483; in the data active means fluorescence intensity above about 16000; inconclusive means no clear call, values can overlap the other calls
Starred values were filed as active, the others as inactive; ? = inconclusive; / = no result given. Rows were chosen to be rich in hits. Some 3.9% of all compounds tested hit in one or more screens of this group. Unless noted, no stated cut-off is given here; in the data, active means inhibition above about 30%; inconclusive means no clear call, values can overlap the other calls; inactive means below that.

SMILES	Anthrax LF prot	BoNT-A LC inh2	CCHFV vOTU inh	3CLpro inhibitor	BoNT-F LC inh	Autofluor counter
Cc1cc2nnc(SCC(=O)N3CCCCC3)n2c(N)n1	6.6	-0.7	-12.0	6.4	-5.3	4679
COC(=O)CSc1nnc(Cc2cc(=O)[nH]c(=O)[nH]2)n1-c1cccc(OC)c1	-1.5	-0.2	-8.8	-3.4	4.4	3913
CCn1c(SCC(=O)Nc2nc(-c3ccccc3)cs2)nnc1-c1ccccc1	-2.5	-0.1	4.9	3.9	-1.4	6692
COc1ccc(CCNC(=O)c2cc(-c3cc(Cl)cc(Cl)c3)oc2C)cc1	-6.7	2.2	-10.1	6.9	4.0	21204*
COC(=O)C(c1cc(OC)c(O)c(OC)c1)(N1CCNC(C)C1)C(F)(F)F (stereo unspecified)	-4.6	3.2	1.4	-3.2	3.7	18737*
COc1ccccc1NC(=O)CN1C(=O)C2(OCCCO2)c2ccccc21	0.5	1.9	/	-2.2	0.9	20250*
CCCSc1nnc2n(N)c(=O)c3ccccc3n12	2.2	0.1	16.2	2.8	-1.0	22548*
CCOC(=O)[C@@]12CCCC=C1N(CCc1ccc(Cl)cc1)C(=O)[C@H]2CC(=O)N1CCCC1	/	/	-1.4	/	/	/
Cc1cc(NC(=O)c2c(F)cccc2F)n(-c2nc3ccccc3[nH]2)n1	-3.4	-2.6	-5.5	-1.0	-5.2	16824*
O=C(CNS(=O)(=O)c1cccs1)N1CCN(c2ncccn2)CC1	/	/	-1.4	/	/	/
CC(C)CCNC(=O)C(c1ccco1)N(Cc1ccc(F)cc1)C(=O)c1snc(C(N)=O)c1N (stereo unspecified)	-4.7	-0.2	6.1	2.8	-3.1	19358*
CCn1c(SCC(=O)c2ccc3c(c2)Cc2ccccc2-3)nnc1-c1ccc(N)cc1	-9.8	-1.7	7.3	-4.4	-0.5	23475*
CCOc1cc(-c2cc(-c3ccc(C)o3)nc(N)c2C#N)ccc1O	-10.3	-0.1	-0.9	0.6	1.2	5195
COc1ccc(NC(=O)c2ccccc2NC(=O)c2ccccc2)cc1	-1.3	-0.2	-0.8	3.7	4.4	3668
O=C(NCc1ccc2c(c1)OCO2)c1cccc([N+](=O)[O-])c1	-0.1	0.2	13.1	-3.7	2.3	2511
Cc1ccc(Cn2nnc3c(=O)[nH]c(C4CCCN(S(=O)(=O)c5ccccc5)C4)nc32)cc1 (stereo unspecified)	-0.9	-0.1	-7.2	-0.1	4.8	4287
COc1cccc(-c2cc(C(=O)NCc3ccco3)no2)c1	-3.2	-2.8	-12.3	3.4	-4.6	24153*
CCN(CC)CCn1c(=N)n(CCOc2ccccc2)c2ccccc21	-12.1	?	-14.7	0.2	-9.6	25371*
CCOC(=O)C(=CNc1cc(C)ccc1[N+](=O)[O-])C(=O)OCC	-3.7	0.1	5.2	-1.4	?	3758
CC1CCCC(NC(=O)COC(=O)Cc2ccc(Cl)cc2)C1C (stereo unspecified)	3.3	0.2	4.7	/	-4.9	3543
N#Cc1cccc(NC(=O)OCCN2C(=O)CCC23CCC(c2ccccc2)CC3)c1 (stereo unspecified)	/	/	2.4	/	/	/
Cc1sc(NC(=O)c2ccco2)c(CN2CCN(c3ccccn3)CC2)c1C	-2.5	-0.4	/	1.4	-2.4	23314*
CC(=O)CC[C@@H]1CC[C@]2(CCCN(C(=O)C(C)(C)C)C2)O1	/	/	5.2	/	/	/
CCOC(=O)Oc1ccc2c(=O)c(Oc3cc(C)cc(C)c3)coc2c1	-1.2	?	-13.0	-5.2	1.7	22166*
COc1ccc(-c2noc(C3CCCN(S(=O)(=O)c4cccc(Cl)c4)C3)n2)cc1OC (stereo unspecified)	-3.6	-0.4	/	-1.4	-1.7	23625*
SMILES	Anthrax LF prot	BoNT-A LC inh2	CCHFV vOTU inh	3CLpro inhibitor	BoNT-F LC inh	Autofluor counter
O=c1c2cc3cc(Cl)ccc3nc2ncn1N1CCCCC1	/	/	14.9	/	/	/
Cc1ccc(S(=O)(=O)N(CC(O)CN2C(=O)NC(C)(C)C2=O)c2ccccc2)cc1 (stereo unspecified)	1.0	-0.5	-9.2	0.1	-4.0	3026
COc1ccccc1OCc1ccc(C(=O)N2N=C(C(F)F)CC2(O)C(F)F)o1 (stereo unspecified)	-1.3	-2.8	-8.8	-2.4	-4.4	16851*
CC1(C)Cc2c(C#N)c(N)sc(=S)c2CO1	24.1	25.5	21.4	-3.5	21.6	4535
Cc1ccc(CNC(=O)C2CC(=O)OC23CCCC3)c(C)c1 (stereo unspecified)	-2.6	-0.1	7.3	1.0	2.0	16440*
N#C/C(=C/c1ccc(Sc2nc3ccccc3[nH]2)o1)c1cccc(F)c1	-1.5	-0.3	2.5	0.0	-1.8	23920*
CS(=O)(=O)N(CC(=O)NC1CCCC1)Cc1ccc(Cl)cc1	0.3	-2.7	1.7	-6.4	-0.4	17349*
O=C(NCCc1ccccc1)OCc1cn(-c2cccc(C(F)(F)F)c2)nn1	/	/	10.6	/	/	/
C/C(=C\c1ccccc1)C(=O)n1nnc2ccccc21	-6.8	-6.3	-4.0	-0.2	-9.1	17498*
NC(=O)CSc1nnc(COc2ccccc2)n1C1CCCCC1	1.3	1.5	5.4	2.7	-0.9	19126*
O=c1cc(CSc2nnnn2-c2ccccc2)nc(Nc2ccc(F)cc2)[nH]1	-0.1	-0.1	4.5	3.0	2.6	23279*
C[C@@H]1CN([C@H](C)CO)S(=O)(=O)c2ccc(Br)cc2O[C@H]1CN(C)CC1CCOCC1	/	/	1.7	/	/	/
COC(=O)c1sc(NC(=O)COc2ccccc2)nc1C	-5.5	-0.4	2.2	0.3	4.2	3323
CCCn1nc(C(=O)Nc2cccc(C(=O)OC)c2)c2ccccc2c1=O	4.9	0.1	-2.8	0.8	2.0	4202
CCOc1ccc(-c2noc(CCCC(N)=O)n2)cc1OC	-4.5	-0.6	-21.6	-1.6	-1.9	22255*
O=c1[nH]c(O)c(/C=C2\C=NN=C2c2ccccc2)c(=O)[nH]1	-1.8	-4.4	-1.6	-1.6	-5.9	21773*
O=S1(=O)CC/C(=N\O)c2ccccc21	-0.2	?	-4.0	2.7	-5.8	23882*
COC(=O)C1=C(C)N(Cc2ccc(C(F)(F)F)cc2)C(=NCc2cccc(C(F)(F)F)c2)NC1c1ccccc1C(F)(F)F (stereo unspecified)	/	/	7.2	/	/	/
COc1ccc2c(C)cc(N3CCCCCC3)nc2c1	-2.4	-0.7	16.4	0.2	-1.1	4213
Clc1cccc(CN2CCN(c3ncc(Cc4ccccc4)cn3)CC2)c1Cl	/	/	-2.6	/	/	/
COc1ccc(NC(=O)NC2CCN(S(=O)(=O)c3ccc(F)cc3)CC2)cc1OC	/	/	5.9	/	/	/
Cc1ccc(C(=O)NCC(=O)OCC(=O)NC(C)C2CC3CCC2C3)cc1 (stereo unspecified)	3.0	4.4	0.8	/	5.9	?
O=C(NCCCSc1ccccc1)c1cnc(Cl)c(Cl)c1	9.2	-0.7	12.1	0.8	11.8	3581
Cc1nn(-c2ccccc2)c(C)c1/C=N/N1CCN(c2ccccc2)CC1	-5.7	-1.8	/	2.4	-5.5	20444*
COc1ccc(-c2n[nH]c(C)c2-c2cnn(-c3ccccc3)c2)c(O)c1	0.3	?	10.5	6.0	-0.4	19850*
